Screening data (PubChem BioAssay)
GRK2 aptamer HTS: compounds blocking aptamer binding on GRK2 – biochemical, human GRK2, bead flow cytometry, HTS, primary screen. Beta-adrenergic receptor kinase 1 (Homo sapiens), P25098. inhibition of aptamer binding, % at 10 µM. AID 488847, 2010. FAM-aptamer displacement from GRK2. hit rate 0.59% among 330,000;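 active = inhibition of aptamer binding above 40%, roughly 3 SD of noise, on plates passing a quality check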;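 note: median bead fluorescence of bound FAM aptamer so fluorescent compounds give negative values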
Target sequence (P25098 whole entry, looked up): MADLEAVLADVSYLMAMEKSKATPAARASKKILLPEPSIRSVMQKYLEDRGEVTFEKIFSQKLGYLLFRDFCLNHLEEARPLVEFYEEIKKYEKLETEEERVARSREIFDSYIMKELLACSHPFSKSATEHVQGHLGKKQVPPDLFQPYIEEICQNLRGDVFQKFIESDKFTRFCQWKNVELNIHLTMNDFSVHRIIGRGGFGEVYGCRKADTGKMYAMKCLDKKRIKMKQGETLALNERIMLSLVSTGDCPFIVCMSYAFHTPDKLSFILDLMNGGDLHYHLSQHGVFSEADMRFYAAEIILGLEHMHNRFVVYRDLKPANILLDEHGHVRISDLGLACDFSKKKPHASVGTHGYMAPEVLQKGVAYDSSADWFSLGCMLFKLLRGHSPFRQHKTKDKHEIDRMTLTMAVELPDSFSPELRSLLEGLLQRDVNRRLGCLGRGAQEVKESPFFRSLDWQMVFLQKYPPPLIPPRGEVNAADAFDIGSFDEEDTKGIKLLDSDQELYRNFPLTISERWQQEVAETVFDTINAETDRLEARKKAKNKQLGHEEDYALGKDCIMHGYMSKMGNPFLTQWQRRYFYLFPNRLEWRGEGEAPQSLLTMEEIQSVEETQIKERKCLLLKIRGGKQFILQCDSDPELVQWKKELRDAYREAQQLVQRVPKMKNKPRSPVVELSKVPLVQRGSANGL
Granule exo inh: LAMP-1 surface exposure blockers, TALL-104 cells – cell-based, flow cytometry, MLPCN library, primary screen | TALL-104 LAMP-1 surface exposure; cells stimulated with thapsigargin and PMA | inhibition, % at 10 µM | hit rate 0.66% among 360,000;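 active = inhibition above about 55%, limit read from the data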
PP1 inh: PP1-alpha phosphatase inhibitors, primary screen, counter-screen for PP5 inhibitor project, biochemical, fluorescence, OMFP substrate, single point. purified PP1alpha. inhibition, % at 6.7 µM. hit rate 0.9% among 320,000. Serine/threonine-protein phosphatase PP1-alpha catalytic subunit (Homo sapiens), P62136;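 active = inhibition above the mean inhibition of all tested compounds plus 3 SD, computed separately for each screening campaign, cut at about 15% in these data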
NadD block: inhibitors of S. aureus NadD, primary screen, biochemical, colorimetric, uHTS; Nicotinate-nucleotide adenylyltransferase NadD (Staphylococcus aureus N315); purified NadD enzyme, colorimetric absorbance read-out; inhibition, % at 20 µM; hit rate 0.78% among 360,000; in the data active = inhibition above about 26%
B2AR ag: beta2AR agonists driving receptor internalization, primary screen, cell-based, FAP fluorogen, flow cytometry; Am2.2-beta2AR cells; response, % (no concentration beside the values); hit rate 0.43% among 340,000;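 active = response above a set limit, near 3 SD of response in nonfluorescent compounds, cut at about 42% in these data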
NadD conf: inhibitors of S. aureus NadD, confirmation, biochemical, colorimetric, single concentration | AID 624309, 2012 | purified S. aureus NadD, colorimetric enzyme assay | shares compounds with NadD block | hit rate 13% among 2,000 | inhibition, % at 20 µM; in the data active = inhibition mostly above about 42%, no sharp cut-off; inactive = mostly below about 42%
* hit, by the source's call; x = no result given. The list is not random: actives were taken first. Their share in the collection is about 2.9%.

SMILES	GRK2 aptamer HTS	Granule exo inh	PP1 inh	NadD block	B2AR ag	NadD conf
Cc1csc(=O)n1CC(=O)OCC(=O)NC(C)c1ccc(F)cc1 (centres undefined)	0	0	-3	0	7	x
Cn1c(=O)c2[nH]c(NN=Cc3ccc(Br)cc3)nc2n(C)c1=O	x	26	x	2	0	x
CC(C)(C)OC(=O)C[C@@H]1C/C=C\C[C@@H](CC(=O)N(CCO)Cc2ccccc2)C(=O)NC[C@@H](c2ccccc2)OC1=O	1	-8	x	0	4	x
COc1ccc(NC(=O)CSc2nc3c(cc2C#N)CN(C)CC3)cc1	0	-5	6	30*	-3	-8
O=C1OC(c2ccc3ccccc3c2O)(c2ccc3ccccc3c2O)c2ccccc21	x	2	x	41*	-86	82*
FC(F)Oc1ccc(NC(=S)NNc2ccnc3cc(Cl)ccc23)cc1	1	13	-4	32*	10	18
CN(C)CCNC(=O)c1cccc(-c2cnc3c(NC=O)cc(/C=C/c4ccccc4)cn23)c1	x	-2	x	3	x	x
Cc1ccc([C@H]2C(C(=O)O)=CC[C@@H](c3ccc(C(C)C)cc3)N2S(=O)(=O)c2ccc(C)cc2)cc1	8	1	x	25	9	x
COc1ccc(OCC(=O)Nc2ccc(N3CCCCC3)cc2)cc1	0	0	-1	-7	11	x
S=c1[nH]nc(-c2cc(-c3ccccc3)n[nH]2)n1/N=C/C(Br)=C/c1ccccc1	0	63*	10	62*	9	3
O=C(CSc1nc(-c2ccc(F)cc2)nc2c1Cc1ccccc1O2)Nc1cccc(C(=O)O)c1	x	6	x	10	-3	x
C[C@@H]1CN([C@@H](C)CO)C(=O)c2cc(C#CC3CCCCC3)cnc2O[C@@H]1CN(C)S(=O)(=O)c1ccc(F)cc1	x	-5	x	75*	x	33
C=CCn1c(C)cc(C(=O)CSc2nnc3n(CCC)c(=O)c4ccccc4n23)c1C	x	5	x	4	3	x
CCOc1ccc2nc(N3C(=O)/C(=C/c4ccc(Cl)cc4)NC3=S)sc2c1	x	-3	x	49*	14	12
O=C1Nc2ccccc2N=C(c2ccc3c(c2)OCO3)C1N(C(=O)c1ccc2ccccc2c1)C1CC1 (centres undefined)	x	3	x	35*	x	22
CCCCOc1ccc(-c2c(C#N)c(N)[nH]c(=S)c2C#N)cc1	0	10	3	31*	-8	29
COc1ccc(C(=O)NC(=S)Nc2nc(-c3ccc(OC)c(Br)c3)cs2)cc1Br	1	0	2	33*	-16	0
COc1ccc2nc(-n3c(O)c(C4=c5ccccc5=NC4=O)[nH]c3=S)sc2c1	0	-4	15*	52*	14	11
COc1ccc(OC[C@@H](O)CNC(=O)c2cccc3c2C(=O)c2ccc(-c4ccc(F)cc4OCc4ccccc4)cc2S3(=O)=O)cc1	0	-9	x	35*	-7	25
O=C(NC(=S)N1CCN(c2nc(-c3ccccc3)cs2)CC1)c1cncc(Br)c1	4	2	11	35*	8	23
COc1cc(C2c3cc4c(cc3OC(NCCc3ccccc3)C2C)OCO4)cc(OC)c1OC (centres undefined)	x	5	x	-2	19	x
C#CCOCCOCCOCCNc1nc(N2CCN(C(=O)[C@H]([C@@H](C)CC)n3cc(CCCCN)nn3)CC2)nc(N2CCN(C(=O)[C@H](CCCCN)n3cc(CCC(=O)O)nn3)CC2)n1	0	-4	2	-3	-1	x
CCCCCCCCN1C(=O)[C@H](CC(=O)NCCC(C)C)C[C@@]2(C(=O)OC)CCCCC=C12	x	-5	x	19	x	x
Nc1c(C(=O)O)sc2nc(-c3ccccc3)cc(-c3ccccc3)c12	4	2	6	25	-22	x
CC1CCN(S(=O)(=O)c2ccc(NC(=O)c3ccccc3F)cc2)CC1	0	-10	-2	-5	1	x
SMILES	GRK2 aptamer HTS	Granule exo inh	PP1 inh	NadD block	B2AR ag	NadD conf
Cc1cccc(C)c1-n1nnnc1C(c1ccnc2ccccc12)N(Cc1ccccc1)Cc1ccccc1 (centres undefined)	x	2	x	32*	x	28
CN(C)c1ccc(/C=N/NC(=O)c2nnn(-c3nonc3N)c2CN(C)c2ccccc2)cc1	0	3	-4	37*	2	38
Cc1ccc(C)c(N(CC(=O)NC2CCCC2)C(=O)c2cc3cc4cccc(C)c4nc3s2)c1	1	-4	1	32*	12	12
S=c1nc[nH]c2c1sc1nc(-c3ccccc3)c3c(c12)CCCC3	8	-2	2	40*	-7	-2
CC1CC(C)CN(C(=O)c2ccc3c(=O)n(Cc4ccc5c(c4)OCO5)c(=S)[nH]c3c2)C1 (centres undefined)	4	-1	14	32*	6	5
CC(Sc1nc2sc3c(c2c(=O)n1-c1ccccc1)CCCC3)C(=O)O (centres undefined)	0	1	-4	-7	-4	x
CCn1nnc2cc(C(=O)Nc3cc(Cl)ccc3C)ccc21	0	-1	-1	-9	2	x
CN(C)c1ccc(C=c2c3cc(O)ccc3n3c2cc(-c2ccccc2)[n+]3C)cc1	x	26	x	27	-124	x
Cc1nc(C(F)(F)F)ccc1C(=O)N1CCC1(C)C(=O)NS(C)(=O)=O (centres undefined)	x	-8	x	-5	x	x
Cc1ccc(C)c(N2CCN(S(=O)(=O)c3ccc4[nH]c(=O)c(=O)[nH]c4c3)CC2)c1	4	0	6	32*	8	54*
COc1ccc(Nc2nc(-c3cc4cccc(OC)c4oc3=O)cs2)cc1	0	0	1	44*	13	-4
O=C(N=Nc1c(O)[nH]c2ccc([N+](=O)[O-])cc12)c1ccccc1[N+](=O)[O-]	0	3	3	-5	17	x
Cc1cccc(Nc2nnc(SC/C(O)=C(\C#N)c3nc4ccccc4[nH]3)s2)c1	3	0	5	32*	-4	38
COc1cccc(-c2cc(C(=O)Nc3nc4ccccc4s3)c3ccccc3n2)c1	3	-1	4	36*	5	6
C[C@H](CO)N1C[C@H](C)[C@@H](CN(C)S(=O)(=O)c2cn(C)cn2)Oc2cc(Br)ccc2S1(=O)=O	x	1	x	7	x	x
Cc1ccc(C(=O)NN2CC(O)=C(c3nc(-c4cccc([N+](=O)[O-])c4)cs3)C2=N)cc1	4	0	17*	33*	2	-4
O=C(O)CCc1ccc(-c2ccc(F)cc2)n1CC(=O)O	6	-3	-1	1	-3	x
